ATXN2 expr inh: inhibitors of ATXN2 expression; HEK-293 ATXN2-luciferase reporter, luminescence, 24 h; AID 1745845; Potency, µM (doses to about 57 µM), inactives show at the highest dose activity change, negative = inhibition, hits mostly inhibitors; hit rate 0.72% among 360,000; further: on the % scale 0 is the no-effect control and ±100 the full control effect; nearly all actives have a fitted effect of over 55% in size
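ATXN2-luciferase reporter cells (luciferase flanked by upstream and downstream ATXN2 gene portions) were treated 24 h at 37 °C with compounds at up to 57 uM. SteadyGlo luminescence gave expression; GF-AFC fluorescence gave viability.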
HepG2 viability: counter-screen for TGF-b inhibitors: cytotoxicity in HepG2 cells. HepG2 CAGA-GFP viability, ATP luminescence, 18 h. Potency, µM (top dose mostly 46.1 µM), inactives show top-dose activity change, negative = cytotoxicity, most hits filed as cytotoxic. hit rate 0.76% among 410,000. AID 588856
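HepG2 CAGA-GFP cells (1000/well, DMEM with 1% FBS) received compound, then TGF-beta at 500 pg/mL final, and were incubated 18 hours at 37 degrees C. Viability was read by CellTiter-Glo luminescence. Media-only wells were set as complete cell-killing and DMSO as no toxicity.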
ATXN viability: reduces viability in counter-screen for ATXN expression inhibitors; AID 651635; hit rate 0.49% among 400,000; Potency, µM (top dose mostly 56.7 µM), hits mostly cytotoxic; S2 cells (HEK-293 line with an ATXN2-luciferase reporter) viability, CellTiter-Fluor protease fluorescence, 24 h; further: nearly all actives have a fitted effect of over 40% in size
ALOX12 inh: blocks human arachidonate 12S-lipoxygenase; P18054; purified 12hLO, xylenol orange hydroperoxide absorbance; Potency, µM (doses to about 108 µM), for inactives: at the highest dose activity change, negative = inhibition, most hits filed as inhibitors; hit rate 1.1% among 580,000; further: on the % scale 0 is the no-effect control and ±100 the full control effect
Target sequence (P18054 whole entry, looked up): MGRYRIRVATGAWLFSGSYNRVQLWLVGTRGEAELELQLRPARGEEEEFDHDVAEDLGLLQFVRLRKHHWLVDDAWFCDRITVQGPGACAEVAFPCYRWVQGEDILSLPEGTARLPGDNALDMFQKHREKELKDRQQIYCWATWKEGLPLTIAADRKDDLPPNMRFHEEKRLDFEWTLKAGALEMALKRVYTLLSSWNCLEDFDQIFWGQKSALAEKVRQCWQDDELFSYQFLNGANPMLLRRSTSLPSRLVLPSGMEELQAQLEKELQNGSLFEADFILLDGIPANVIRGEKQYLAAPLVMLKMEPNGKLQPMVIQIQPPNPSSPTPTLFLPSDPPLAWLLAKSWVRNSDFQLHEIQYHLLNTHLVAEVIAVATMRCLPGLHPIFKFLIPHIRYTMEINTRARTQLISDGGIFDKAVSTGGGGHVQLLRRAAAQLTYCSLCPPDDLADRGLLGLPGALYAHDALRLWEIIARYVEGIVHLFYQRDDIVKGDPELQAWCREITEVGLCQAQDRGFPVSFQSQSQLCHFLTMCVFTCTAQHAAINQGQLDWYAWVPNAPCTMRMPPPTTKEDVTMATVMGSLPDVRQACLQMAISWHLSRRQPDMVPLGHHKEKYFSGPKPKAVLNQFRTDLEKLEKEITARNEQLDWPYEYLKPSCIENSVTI
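Hydroperoxide product was detected by ferrous iron/xylenol orange as the 573 to 405 nm absorbance ratio. Arachidonic acid at 40 uM (final) was turned over for 30 min at room temperature by 150 nM human 12hLO, pH 7.0 Hepes buffer, after 15 min compound preincubation.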
TGFb SMAD3 inh: TGF-b pathway inhibition; HepG2 CAGA-GFP TGF-b/SMAD3 reporter, GFP fluorescence, 18 h; TGF-beta stimulated, 500 pg/mL final; Potency, µM (series often up to 46.1 µM), for the others: at the top dose activity, negative = inhibition, hits mostly inhibitors; hit rate 1.2% among 410,000; AID 588855; further: on the % scale 0 is the no-effect control and ±100 the full control effect; nearly all actives have a fitted effect of over 65% in size
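HEPG2 CAGA-GFP cells (1000/well, DMEM with 1% FBS) were pre-incubated 2 h at 37 degrees C, given compound by pin tool, then stimulated with TGF-beta at 500 pg/mL final for 18 h before per-cell GFP fluorescence imaging.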
Numbers without * were called inactive; i = inactive; ? = inconclusive; / = no result given; [ ] = another dose, or the depositor's remark. Sampled rows, rich in hits. Any-hit rate of the full collection: about 2.7%. The call rests on the fitted dose curve; in most records, active means well fitted curve in the direction sought with a large enough effect; inconclusive means small, poorly fitted or top-dose-only effect, or another doubt; inactive means no such curve, though single readings can be large; an effect the other way counts as inactive or inconclusive. Potency means the concentration at half of the fitted maximal effect.

SMILES	ATXN2 expr inh	HepG2 viability	ATXN viability	ALOX12 inh	TGFb SMAD3 inh
COCCNC(=S)N/N=C/c1c2ccccc2cc2ccccc12	2%	-9%	i	40µM*	?
Cc1ccccc1-n1c(SCC(=O)Nc2ccc(Cl)cc2Cl)nc(O)cc1=O	/	6%	/	6.3µM*	-2%
COCCN1C(=O)CCC2(CNC(=O)CCc3nc4ccccc4[nH]3)CCCC=C12 (stereo not given)	/	/	/	49%	/
CO[C@H]1CC[C@@]2(C)[C@@H](CC[C@@H]3[C@@H]2CC[C@@]2(C)[C@H]3C[C@H](C(=O)O)O[C@]23CCCO3)C1	-5%	16µM*	i	-2%	2%
CC(C)(C)c1ccc(C2NC(=O)c3n[nH]c(-c4cccs4)c32)cc1 (stereo not given)	/	11µM*	/	3%	?
COc1ccc(C(C)(O)c2nc(-c3cncnc3)cs2)cc1 (stereo not given)	9%	-8%	i	-11%	-10%
Cc1ccc(S(=O)(=O)Nc2ccc3c(c2)CC(=O)N([C@H](C)CO)C[C@@H](C)[C@H](CN(C)S(=O)(=O)c2ccccc2)O3)cc1	3%	1%	i	-5%	3%
COc1ccc(N(C(=O)c2cnccn2)C(C(=O)NC2CCCCC2)c2ccc(Cl)cc2)cc1 (stereo not given)	-8%	0%	i	6%	11%
C/C(Cn1nnc([N+](=O)[O-])n1)=N\NC(=O)c1ccc(Cl)c(Cl)c1	?	14µM*	?	-2%	10µM*
COc1cc(C(=O)Oc2ccc3ccc(O)cc3c2)cc(OC)c1OC	/	22µM*	i	?	?
Cc1ccc[n+](CC(=O)Nc2cc(C(F)(F)F)ccc2Cl)c1	-7%	5%	i	10%	6%
Cc1ccc2c(=O)cc(C(=O)N(Cc3ccccc3)Cc3ccco3)oc2c1C	/	/	/	35µM*	/
Cc1cc(OCc2nn[nH]n2)c2c(C)c(C)c(=O)oc2c1	/	/	/	-19%	/
CCOC(=O)N1CCN(C2=C(NS(=O)(=O)c3ccc(Br)cc3)C(=O)c3ccccc3C2=O)CC1	/	-81%	?	?	?
COc1cc(OC)cc(-c2cc3nc(C)c(CCC(=O)O)c(C)n3n2)c1	0.71µM*	0%	i	?	0%
CCCNC(=O)CSc1nc2ccccc2nc1C	/	/	/	48%	/
Cc1c(NC(=O)c2nn(CCO)c(=O)c3ccccc23)c(=O)n(-c2ccccc2)n1C	/	/	/	-10%	/
Cc1ccc(OCCN(C)C(=O)NCc2ccccc2)cc1	/	/	/	17%	/
O=C(NCCc1ccccc1)C1CC(=O)N(C2CCCCCC2)C1 (stereo not given)	2%	-6%	i	14%	9%
COc1ccccc1NC(=S)NCCC(c1ccccc1)c1ccccc1	/	-14%	i	35µM*	13µM*
COC(=O)c1ccc(COC(=O)c2c3c(nc4ccccc24)CCCC3)o1	/	/	/	15%	/
COc1ccccc1NC(=O)c1cc(-c2ccco2)nc2ccccc12	/	/	/	16µM*	/
O=C(/C=C/c1ccccc1O)c1ccccc1Cl	/	/	/	-43%	/
NC(=O)Nc1ccc(Nc2ccccc2)cc1	/	-16%	i	-9%	-26%
FC(F)(F)c1cc(Cl)c2nc(-c3ccco3)c(Cc3ccccc3C(F)(F)F)n2c1	?	/	?	10µM*	/
SMILES	ATXN2 expr inh	HepG2 viability	ATXN viability	ALOX12 inh	TGFb SMAD3 inh
Cc1ccc(-c2cc3c(=O)n(CCNC(=O)c4ccc(N(C)C)cc4)ccn3n2)c(C)c1	/	/	/	11%	/
Cc1cccc(Nc2nc(-c3ccc(O)c(O)c3)cs2)n1	76%	-33%	?	28µM*	?
O=C(CC1N=C2c3ccccc3N=C(SCC(=O)Nc3ccc(F)cc3)N2C1=O)NCc1ccc2c(c1)OCO2 (stereo not given)	23%	-18%	?	?	?
Oc1[nH]c2ccccc2c1N=NC(=S)N1CCOCC1	/	3.2µM*	3.2µM*	/	7.1µM*
CC(C)(C)NC(=O)CNC(=O)C1CCCCC1	/	/	/	55%	/
Cc1cc(/C=N/n2cnnc2)c(C)n1-c1ccc(OCc2ccccc2F)cc1	?	13µM*	i	-47%	11µM*
O=c1[nH]c2ccccc2nc1NCc1ccccc1	24%	0%	i	13%	7%
CCOc1ccc(CCN2C(=S)N([C@@H](Cc3ccccc3)CN3CCCC3CN3C(=S)NC[C@@H]3Cc3ccccc3)C[C@@H]2Cc2ccc(O)cc2)cc1 (stereo not given in full)	-2%	/	?	?	/
Cc1ccc(-c2nc(N)nc(N)n2)c(C)c1	5%	-4%	i	16%	-1%

Screening data deposited in PubChem by National Center for Advancing Translational Sciences (NCATS).
